Here are results for 114 molecules from ChEMBL document CHEMBL4513216, “Probing the Open Global Health Chemical Diversity Library for Multistage-Active Starting Points for Next-Generation Antimalarials” (ACS Infect Dis, 2020).

Screen size: about 69,000 compounds; about 8,600 (12%) showed an effect of 50% or more. The sample as a whole holds a higher share of strong results than the screen did.

The subject of this experiment is Plasmodium berghei. Kind of experiment: Screen against P. berghei liver stage (PbLuc), transformed with Luciferase, at 10uM. Type of experiment: functional, HepG2. Conditions: tested at 10 uM.
For the molecule `CN1CCC2(CCN(c3ncc(F)cn3)CC2)C1=O`, the INHIBITION came out at 30.5%. For `CC(C)c1n[nH]c(C2CN(C(=O)COCC(F)(F)F)CCO2)n1` (centres undefined) the value was 31.6%; for `O=C1CN(C(=O)OCc2ccccc2)CC(O)CN1Cc1ccco1` (centres undefined), 34.3%. The result for `CCC(CO)N(C/C(C)=C/c1ccco1)Cc1ccccn1` (centres undefined) reads 8.64%; that for `CNC(=O)Cc1ccc(-n2ccnc2-c2ccc(C(=O)O)s2)cc1`, 51.2%.

Consider `Cn1nc(Br)c2c(NCCSCCCO)ncnc21`, for which the INHIBITION is recorded as 23.1%. On to `Cn1cc(CN2CC[C@H]3O[C@H](C(=O)Nc4cnccn4)CC[C@H]32)cn1`, for which the INHIBITION came out at 30.3%. Take `Cc1cc(C)cc(N2CCN(Cc3cccc(CCN)c3)CC2=O)c1`: the INHIBITION was 2.18%.

In the case of `OCC1COCCN(Cc2cc(C3CCCCC3)no2)C1` (centres undefined), the INHIBITION amounted to 41%.

Regarding `COc1ccc(CNCC2(COc3cccnc3)C[C@@H](O)[C@@H](O)C2)cc1` (some centres undefined), the INHIBITION is on record as 25.3%. The result for `COCCNc1ncnc2c1CCN(C(=O)CC1CCC(=O)N1)CC2` (centres undefined) reads 73.2%; that for `O=C(O)c1ccc(COc2cccc(Cl)c2)s1`, 8.49%.

Consider `Cc1nc(CN2CCCC2Cn2cncn2)no1` (centres undefined), for which the INHIBITION was 34.95%. For `CCCN(C)CCC(=O)N1CCCC1Cn1cccn1` (centres undefined) the value was -15.5%; for `Cc1ccccc1OCCN1CCN(Cc2cnn(CCO)c2)CC1`, 30.45%; for `CCOCC1CN(Cc2cnn(C)c2)Cc2c1cnn2CC` (centres undefined), 53.2%.

Consider `CC(C)Oc1ccc(CN2CCCC(N3CCOCC3)C2)cc1CO` (centres undefined), for which the INHIBITION stood at 82.9%. As to `O=C1CCC2(CCNCC2)CN1Cc1nncn1CCc1ccccc1`, the INHIBITION worked out at 0.348%. On to `CCn1ncc2c1CCCC2NCc1ccccc1N1CCOCC1` (centres undefined), for which the INHIBITION was found to be 56.4%. With `Cc1cnc(C)c(N2CCN(CCCc3[nH]nc(C)c3C)CC2)n1`, the INHIBITION came to 30.3%.

With `O=c1cc2c(nn1CN1CCOCC1)CCC2`, the INHIBITION is recorded as -1.58%. For `O=C(O)CN1CCC(F)(F)C2(CCN(c3ccccc3)C2)C1` (centres undefined) the value was 53.9%. `COc1ccc(CNC(C)c2ccc(Cl)c(Cl)c2)c(OC)c1OC` (centres undefined): the INHIBITION was 70.5%. For `O=C1C(Sc2nnnn2C2CC2)CCN1c1ccccc1Cl` (centres undefined) the value was 11.4%; for `CN(C)CCN1C[C@@H]2CN(S(=O)(=O)c3cccs3)C[C@@H]2C1=O`, -9.74%; for `CCCc1nc(N2CCSCC2)c2c(n1)c(C)nn2CC`, -3.47%. The result for `Cc1cccc(C2(C(=O)NCC3CCN(CC(F)(F)F)C3)CCC2)c1` (centres undefined) reads 5.03%; that for `CCC1=NC2(CCC(C(=O)Nc3ccc(C)nc3)CC2)C(=O)N1C` (centres undefined), 64.3%; that for `Cc1ccc(C(=O)N2CC(Oc3ccccc3C)C2)s1`, 18.4%. As for `CC(NCc1cnc(N2CCOCC2)nc1)c1ccc(Cl)s1` (centres undefined), the INHIBITION was 51.8%. For `Cc1cc(C)cc(-n2ncc3c2CCCC3N)c1` (centres undefined), the INHIBITION was 37.9%. The result for `Cn1ccc2c(NC(=O)Cn3ncc4c(c3=O)CCCC4)cccc21` reads 74.1%. As to `CN1CCC(CN(C)C(=O)c2cc(C3CCCN3C)ccn2)CC1` (centres undefined), the INHIBITION was -12.9%.

For the molecule `CCCN(CCC)Cc1nnsc1Cl`, the INHIBITION came out at 10.8%.

As to `Cc1ccc(-c2cc(CNC(=O)N3CCC(O)CC3)on2)cc1`, the INHIBITION came out at -25.8%.

With `Cc1cccc(CN2CCN3C[C@H](Oc4cncnc4)C[C@H]3C2)n1`, the INHIBITION came out at 37.6%.

On to `O[C@@H]1C[C@H]2CN(Cc3ccsc3)[C@@H](Cc3ccccc3)CN2C1`, for which the INHIBITION is reported as 39.3%. For `Cc1cc(F)cc(S(=O)(=O)NC(=O)CCc2cncc(F)c2)c1` the value was 38.9%. In the case of `CCn1nc2c(cc1=O)CN(Cc1nc(-c3ccoc3)no1)CC2`, the INHIBITION stood at 42.1%. The result for `CCS(=O)(=O)N1CCc2nc(C3CCN(C(=O)C4CC4)C3)nc(O)c2C1` (centres undefined) reads 30.4%.

For `CCC(=O)N1CCN(c2cc(N(C)C)cnn2)CC1`, the INHIBITION is given as -15.6%.

For `Cc1cc(C)c(CNC(=O)NCC2Cc3ccccc3O2)c(=O)[nH]1` (centres undefined), the INHIBITION is listed as 73.1%. For `O=C(NC1CCCc2c1[nH]c1ccc(F)cc21)c1n[nH]c2c1CCC2` (centres undefined) the value was 61.2%. Turning to `COc1cc(O)ccc1CN1CCN(C2CCc3ccccc3C2)CC1` (centres undefined), the INHIBITION was 37.6%. `COc1cc(CNC2CCc3nc(C)nn3C2)cc2c1OCO2` (centres undefined): the INHIBITION was -43.6%.

Turning to `COCCCN1C(=O)CC[C@H]2CN(Cc3ccc4occc4c3)CC[C@H]21`, the INHIBITION stood at 16.1%. For `CN(CC(=O)NCC(F)(F)F)Cc1cccc2c1OCCO2` the value was 44.7%; for `COc1ccc2c(c1)C(C(=O)N(C)CCCc1nccn1C)CC(=O)N2` (centres undefined), 23%. With `CN1CC(c2ccccc2)CC12CCN(C(=O)c1c(Cl)cnn1C)CC2` (centres undefined), the INHIBITION worked out at 55.1%. With `CC(=O)NCCNC(=O)c1cc(C)ccc1SC1CCCC1`, the INHIBITION worked out at 49.9%. `Cc1cc(N(C)Cc2ncc[nH]2)nc(-c2cccnc2)n1`: the INHIBITION turned out to be -18.5%. On to `Cn1cc(C(=O)NCc2cn3c(n2)CN(Cc2ccncc2)CC3)cn1`, for which the INHIBITION is recorded as -4.88%. The result for `Oc1ccc(-c2c(-c3ccccc3)ncn2C2CCNC2)cc1` (centres undefined) reads 54.5%. On to `Cc1nnc(NC(=O)NCc2ccc(N3CCNC(=O)C3)cc2)s1`, for which the INHIBITION worked out at 14.7%.

As for `CC(C)n1nnnc1-c1ccc(NC(=O)CCC(F)(F)F)cc1F`, the INHIBITION is 40.3%.

For the molecule `CCc1c(C(=O)NC2CCS(=O)(=O)C2)cnn1-c1ccc(C)cc1` (centres undefined), the INHIBITION is -17%. The result for `Cc1nc(C)c2c(n1)CCN(C(=O)C1(C#N)CC1)CC2` reads 23.1%; that for `CNC(=O)C1Cn2ccnc2C2(CCN(Cc3ccncc3)CC2)O1` (centres undefined), 36.9%; that for `CNC(=O)c1cc2c(nc1NCC1CC1)CCN(S(C)(=O)=O)CC2`, -8.94%.

On to `Cc1nnc([C@]23COC[C@H]2CN(Cc2cccs2)C3)o1`, for which the INHIBITION was found to be 27.5%. The result for `CCCOc1ccc(CNCCn2cccn2)cc1` reads 30.5%. Turning to `CC(C)c1nc(C2CCCN2Cc2ccncc2Cl)no1` (centres undefined), the INHIBITION was determined as 53.9%. For `CN(c1ccc(-c2nc(C3CC3)no2)cn1)C1CCOCC1` the value was -99.6%. In the case of `CNC(=O)CN1CCOCC2(C1)CN(C(=O)C(C)C)CCO2` (centres undefined), the INHIBITION was -15.7%. Regarding `Cc1noc(C(C)N2CCN(CCN3CCCC3=O)CC2)n1` (centres undefined), the INHIBITION is on record as -29.1%. For `Cc1nn(C)c(C)c1C(=O)NN1CCOCC1` the value was 62.3%.

With `c1cnc(N2CCC(c3csc(Nc4cnccn4)n3)CC2)nc1`, the INHIBITION amounted to 76.7%. The result for `CCCc1noc(CCC(=O)N2CCCC2c2cccs2)n1` (centres undefined) reads 29.7%; that for `CCN(Cc1cccc2c1OCO2)C(=O)Nc1cn[nH]c1`, -16%; that for `COc1ccc(CN(Cc2ccco2)Cc2[nH]cnc2C)c(OC)c1`, 20.6%. Turning to `Cc1[nH]nc(CCC(=O)NCC2CCN(C3CCCCC3)C2)c1C` (centres undefined), the INHIBITION is -57.5%. In the case of `CN(C)C(=O)N1CC2(CCN(CC3CC3)CC2)c2cc(F)ccc21`, the INHIBITION came out at -13.4%.

Take `OCC1(O)CCCN(Cc2noc(-c3ccccc3)n2)CC1` (centres undefined): the INHIBITION was 41.2%. The result for `CC1CCN(Cc2c(C(C)C)[nH]c3ncccc23)CC1` reads 8.12%; that for `O=c1[nH]nc2nc(N3CCCC3)ccn12`, 19.8%; that for `CCC(CC)c1cc(CNC(=O)N2CCC(CO)CC2)on1`, 40.4%. For `Cc1cnc(-c2nc(O)c3c(n2)CN(C(=O)C2CC2)CC3)cn1` the value was 9.98%; for `CCc1ccccc1NCc1nc2[nH]c(C)c(C)c(=O)n2n1`, 52.5%. The result for `COc1ccc(S(=O)(=O)NC(=O)COC2CCCC2)cc1` reads -0.96%; that for `CNC(=O)[C@H]1C[C@@H]2CN(C(=O)c3ccccn3)C[C@@H]2N1S(C)(=O)=O`, 37.2%. With `Cc1nc(-c2cccnc2)ncc1C(=O)N1CCC(C(C)N(C)C)CC1` (centres undefined), the INHIBITION is on record as 70.4%. The result for `CSc1ccc(CN(CCO)C(=O)CCNC(C)=O)cc1` reads 18.4%.

In the case of `O=C(CNc1cc(F)ccc1OCC1CCCO1)N1CCOCC1` (centres undefined), the INHIBITION worked out at 19.5%. The result for `CCN1CCCCC1C(=O)N1CCN(C(=O)OC)CC1` (centres undefined) reads 29.9%. For `CC(=O)N1CCN(CCNS(=O)(=O)c2ccc(F)c(F)c2)CC1` the value was -35.1%; for `CC(Sc1n[nH]c(-c2ccc3c(c2)CCC3)n1)C(N)=O` (centres undefined), -56.1%; for `CCn1cnc(NC(=O)N2CCC(c3ccc(F)cc3)C2)n1` (centres undefined), 31.6%. As to `CC1CN(C)CCN1C(=O)c1ccn(-c2cccc(Cl)c2)n1` (centres undefined), the INHIBITION is reported as 10%. `NC(=O)CN1CCC(NC(=O)COCCOc2ccccc2)CC1`: the INHIBITION came to 31.6%. Regarding `Cc1cccc(CN2CCC3(CCN(c4ncccn4)C3)C2=O)c1` (centres undefined), the INHIBITION turned out to be -23.3%. The result for `Cn1cc(N2CCCC(SCc3nc(C4CC4)no3)C2=O)cn1` (centres undefined) reads 51.2%.

Turning to `CCc1nc(CN2CCCN(c3ncnc4ccccc34)CC2)no1`, the INHIBITION is reported as 86.8%. For `O=C(CCc1nc2cccnc2[nH]1)Nc1ccc2c(c1)OCC(=O)N2` the value was 17.1%; for `CN(C)c1cc2c(nn1)CCN(C(=O)C1CCCc3ccccc31)C2` (centres undefined), 5.03%. As for `Cc1nc(-c2cccs2)ccc1C(=O)N1CCN(CC(C)O)CC1` (centres undefined), the INHIBITION is recorded as 55.4%. The result for `Cc1cnn(CCNCC(=O)N2CCN(c3ccccc3)CC2)c1` reads -3.48%; that for `Cc1nc(CN2CCCC(Nc3ncnc4ccccc34)C2)no1` (centres undefined), 90.2%. The result for `CNC(=O)NCC(=O)Nc1ccccc1N1CCc2ccccc21` reads 30.5%; that for `CCOc1cc(C)nc(N2CCN(Cc3nccn3C)CC2)n1`, 12.2%; that for `CCOc1ccc(CC(=O)N2CCN(c3nccn3C)CC2)cc1`, 15%. For the molecule `Cc1cc(C)nc(N2CCC(c3c(C(N)=O)sc4ccccc34)C2)n1` (centres undefined), the INHIBITION was found to be -14.2%. The result for `C1CC(NCC2CC2)CN(Cc2noc(C3CC3)n2)C1` (centres undefined) reads 19.5%; that for `Cc1ccc(CN2CC[C@H]3C[C@H](C(=O)N(C)C)O[C@H]3C2)cc1`, 25.5%; that for `Cc1cnn(CCNCc2nnc(-c3ccc(F)cc3)o2)c1`, -35.7%. The result for `CN(Cc1ccco1)Cc1ccccc1CNC(=O)c1cnc[nH]1` reads 69.3%; that for `CCc1nnc(CNC(=O)CCC2CCCN(C)C2)s1` (centres undefined), -57.5%.

Take `O=C(NC1CCCCC1)c1nnc2ccc(N3CCOCC3)cc2n1`: the INHIBITION stood at -64.4%. Turning to `CC(=O)N1CCO[C@H]2[C@H](OCCCn3cccn3)CC[C@@H]21`, the INHIBITION was 19.4%.

`COCCN1CCCN(C(=O)c2oc(C)nc2C)CC1`: the INHIBITION is given as 33.4%.

Consider `CN(C)S(=O)(=O)N1CC[C@]2(O)CCN(c3nc4ccccc4s3)C[C@@H]2C1`, for which the INHIBITION was 11.3%. The result for `Cc1nc(O)c2nnn(C[C@H]3CCCN3C(=O)c3ccc(F)cc3)c2n1` reads 8.72%; that for `CC(=O)c1c(F)cccc1N1CCC(C(N)=O)CC1`, -13.1%; that for `C=c1ncsc1=C1NN=C(C2CCCN2C(=O)c2ccn(CC)n2)O1` (centres undefined), 9.535%.

`CCCc1nc(N2CCN(CC)CC2)c2c(n1)c(C)nn2CC`: the INHIBITION is 33.5%.
